# Data: the supplement of paper PMC10849652
# About 7,900 targets were measured; listed, in parts, are those with a hit and a random draw of the rest. About 0.6% of all pairs of compound and target were hits. Values without a mark were called inactive.
# How the values were obtained:
# Test in all cases: log2 fold change, soluble protein after heating vs DMSO (PISA); higher = thermal stabilisation; K562 cells, 10 uM, 30 min; active = over 0.2 and 3.5 SD of the protein, either way, in both replicates (recomputed)
# [1] = compound: CS(=O)(=O)c1ccc(-c2cnc(N)c(C(=O)Nc3ccccc3)n2)cc1
# Summary of the method: (§1)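 Values are thermal stability changes relative to control samples and are taken from duplicates. They are stated as log2 fold changes. Before quantification by TMTpro 16plex LC-MS/MS with equalised channel sums, K562 cells at 2×10^6 cells/mL were treated with 10 μM compound for 30 min, heated in aliquots for 3 min across 48°C-58°C, pooled, extracted in PBS with 0.5% NP-40 at 4°C, and centrifuged at 21,000xg for 90 min to give the soluble supernatant.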
# crizotinib = compound: C[C@@H](Oc1cc(-c2cnn(C3CCNCC3)c2)cnc1N)c1c(Cl)ccc(F)c1Cl [crizotinib]
# Summary of the method: as §1
# [2] = compound: C[C@@H]1COCCN1C2=NC(=NC(=C2)C3(CC3)S(=O)(=O)C)C4=C5C=CNC5=CC=C4
# Summary of the method: as §1
# [3] = compound: C[C@H](C1=CC=C(C=C1)C(=O)NC2=C3C=CNC3=NC=C2)N
# Summary of the method: as §1
# duvelisib = compound: C[C@H](Nc1ncnc2nc[nH]c12)c1cc2cccc(Cl)c2c(=O)n1-c1ccccc1 [duvelisib]
# Summary of the method: as §1
# gandotinib = compound: Cc1cc(Nc2cc(CN3CCOCC3)c3nc(C)c(Cc4ccc(Cl)cc4F)n3n2)n[nH]1 [gandotinib]
# Summary of the method: as §1
# tozasertib = compound: Cc1cc(Nc2cc(N3CCN(C)CC3)nc(Sc3ccc(NC(=O)C4CC4)cc3)n2)n[nH]1 [tozasertib]
# Summary of the method: as §1
# [4] = compound: Cc1cc(SCc2sc(-c3ccc(C(F)(F)F)cc3)nc2C)ccc1OCC(=O)O
# Summary of the method: as §1
# doramapimod = compound: Cc1ccc(-n2nc(C(C)(C)C)cc2NC(=O)Nc2ccc(OCCN3CCOCC3)c3ccccc23)cc1 [doramapimod]
# Summary of the method: as §1
# [5] = compound: Cc1cccc(CC(=O)N2CCc3c2ccc(-c2cn(C)c4ncnc(N)c24)c3F)n1
# Summary of the method: as §1
# dasatinib = compound: Cc1nc(Nc2ncc(C(=O)Nc3c(C)cccc3Cl)s2)cc(N2CCN(CCO)CC2)n1 [dasatinib]
# Summary of the method: as §1
# [6] = compound: Cn1cc(-c2ccc3c(c2)CCN3C(=O)Cc2cccc(C(F)(F)F)c2)c2c(N)ncnc21
# Summary of the method: as §1
# tipifarnib = compound: Cn1cncc1[C@@](N)(c1ccc(Cl)cc1)c1ccc2c(c1)c(-c1cccc(Cl)c1)cc(=O)n2C [tipifarnib]
# Summary of the method: as §1
# ispinesib = compound: Cc1ccc(C(=O)N(CCCN)[C@@H](c2nc3cc(Cl)ccc3c(=O)n2Cc2ccccc2)C(C)C)cc1 [ispinesib]
# Summary of the method: as §1
# bafetinib = compound: Cc1ccc(NC(=O)c2ccc(CN3CC[C@H](N(C)C)C3)c(C(F)(F)F)c2)cc1Nc1nccc(-c2cncnc2)n1 [bafetinib]
# Summary of the method: as §1
# nilotinib = compound: Cc1cn(-c2cc(NC(=O)c3ccc(C)c(Nc4nccc(-c5cccnc5)n4)c3)cc(C(F)(F)F)c2)cn1 [nilotinib]
# Summary of the method: as §1
# [7] = compound: Cc1nc(Nc2n[nH]c3c2CN(C(=O)N[C@H](CN(C)C)c2ccccc2)C3(C)C)c2sccc2n1
# Summary of the method: as §1
# [8] = compound: Cc1ncc(-c2ccnc(Nc3ccc(S(C)(=O)=O)cc3)n2)n1C(C)C
# Summary of the method: as §1
# [9] = compound: Cn1cc(-c2ccc3nnc(C(F)(F)c4ccc5ncccc5c4)n3n2)cn1
# Summary of the method: as §1
# mubritinib = compound: FC(F)(F)c1ccc(/C=C/c2nc(COc3ccc(CCCCn4ccnn4)cc3)co2)cc1 [mubritinib]
# Summary of the method: as §1
# UniProt O95819, sequence (O95819 whole entry, looked up): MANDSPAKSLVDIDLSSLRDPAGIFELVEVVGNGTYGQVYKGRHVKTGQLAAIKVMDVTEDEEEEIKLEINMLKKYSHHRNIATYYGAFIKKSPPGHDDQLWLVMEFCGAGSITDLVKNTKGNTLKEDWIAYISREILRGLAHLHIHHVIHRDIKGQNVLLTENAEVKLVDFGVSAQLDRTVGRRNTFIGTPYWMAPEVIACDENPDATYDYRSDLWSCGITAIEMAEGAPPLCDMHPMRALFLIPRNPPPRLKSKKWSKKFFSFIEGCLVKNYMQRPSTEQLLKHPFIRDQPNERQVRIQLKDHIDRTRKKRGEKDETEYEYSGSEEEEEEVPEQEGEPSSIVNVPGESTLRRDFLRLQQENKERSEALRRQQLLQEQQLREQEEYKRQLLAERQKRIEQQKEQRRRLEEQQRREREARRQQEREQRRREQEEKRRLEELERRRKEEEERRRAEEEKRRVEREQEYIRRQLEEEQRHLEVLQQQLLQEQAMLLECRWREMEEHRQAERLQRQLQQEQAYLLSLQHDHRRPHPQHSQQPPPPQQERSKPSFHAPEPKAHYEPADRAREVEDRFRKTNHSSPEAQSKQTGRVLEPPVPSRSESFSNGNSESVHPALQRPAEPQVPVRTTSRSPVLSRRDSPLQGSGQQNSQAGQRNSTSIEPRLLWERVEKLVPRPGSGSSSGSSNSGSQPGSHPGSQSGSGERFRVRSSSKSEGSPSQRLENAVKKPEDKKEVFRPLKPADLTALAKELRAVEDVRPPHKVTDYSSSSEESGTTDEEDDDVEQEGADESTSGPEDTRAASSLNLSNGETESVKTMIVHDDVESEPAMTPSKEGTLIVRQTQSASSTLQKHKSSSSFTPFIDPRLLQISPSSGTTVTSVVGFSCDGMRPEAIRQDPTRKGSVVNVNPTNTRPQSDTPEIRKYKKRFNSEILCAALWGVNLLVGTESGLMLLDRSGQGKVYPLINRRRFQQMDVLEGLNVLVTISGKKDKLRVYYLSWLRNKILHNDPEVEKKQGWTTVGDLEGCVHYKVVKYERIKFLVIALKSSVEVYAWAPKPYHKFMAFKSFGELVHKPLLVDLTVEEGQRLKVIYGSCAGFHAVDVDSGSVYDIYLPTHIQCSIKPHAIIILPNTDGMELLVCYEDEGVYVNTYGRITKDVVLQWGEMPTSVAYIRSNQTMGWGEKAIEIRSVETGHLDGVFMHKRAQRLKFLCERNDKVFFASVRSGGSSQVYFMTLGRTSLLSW
# UniProt Q92551, sequence (Q92551 whole entry, looked up): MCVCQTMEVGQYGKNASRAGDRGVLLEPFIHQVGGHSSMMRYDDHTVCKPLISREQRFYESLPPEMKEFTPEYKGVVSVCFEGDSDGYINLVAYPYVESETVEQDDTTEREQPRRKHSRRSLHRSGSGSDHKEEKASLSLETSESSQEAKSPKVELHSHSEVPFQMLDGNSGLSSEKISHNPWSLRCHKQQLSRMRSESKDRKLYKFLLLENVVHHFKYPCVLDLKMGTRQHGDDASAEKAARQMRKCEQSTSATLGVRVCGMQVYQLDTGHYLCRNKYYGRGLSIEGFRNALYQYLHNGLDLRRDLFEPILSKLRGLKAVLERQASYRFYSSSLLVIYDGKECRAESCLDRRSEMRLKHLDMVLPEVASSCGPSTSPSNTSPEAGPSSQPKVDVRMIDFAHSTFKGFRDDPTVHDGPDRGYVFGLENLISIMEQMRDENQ
# UniProt Q9NQX7, sequence (Q9NQX7 whole entry, looked up): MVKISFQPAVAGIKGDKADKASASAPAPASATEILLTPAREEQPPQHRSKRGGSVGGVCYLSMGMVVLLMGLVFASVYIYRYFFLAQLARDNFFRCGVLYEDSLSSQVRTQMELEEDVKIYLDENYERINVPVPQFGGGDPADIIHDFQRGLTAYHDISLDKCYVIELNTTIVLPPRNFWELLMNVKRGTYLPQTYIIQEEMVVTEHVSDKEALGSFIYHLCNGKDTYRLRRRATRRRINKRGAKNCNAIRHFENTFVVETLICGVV
# UniProt Q15528, sequence (Q15528 whole entry, looked up): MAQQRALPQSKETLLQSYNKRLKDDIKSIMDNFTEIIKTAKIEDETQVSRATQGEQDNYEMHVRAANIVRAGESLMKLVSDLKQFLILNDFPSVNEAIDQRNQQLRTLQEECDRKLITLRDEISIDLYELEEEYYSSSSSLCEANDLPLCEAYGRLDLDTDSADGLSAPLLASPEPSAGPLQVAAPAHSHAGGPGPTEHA
# UniProt O94889, sequence (O94889 whole entry, looked up): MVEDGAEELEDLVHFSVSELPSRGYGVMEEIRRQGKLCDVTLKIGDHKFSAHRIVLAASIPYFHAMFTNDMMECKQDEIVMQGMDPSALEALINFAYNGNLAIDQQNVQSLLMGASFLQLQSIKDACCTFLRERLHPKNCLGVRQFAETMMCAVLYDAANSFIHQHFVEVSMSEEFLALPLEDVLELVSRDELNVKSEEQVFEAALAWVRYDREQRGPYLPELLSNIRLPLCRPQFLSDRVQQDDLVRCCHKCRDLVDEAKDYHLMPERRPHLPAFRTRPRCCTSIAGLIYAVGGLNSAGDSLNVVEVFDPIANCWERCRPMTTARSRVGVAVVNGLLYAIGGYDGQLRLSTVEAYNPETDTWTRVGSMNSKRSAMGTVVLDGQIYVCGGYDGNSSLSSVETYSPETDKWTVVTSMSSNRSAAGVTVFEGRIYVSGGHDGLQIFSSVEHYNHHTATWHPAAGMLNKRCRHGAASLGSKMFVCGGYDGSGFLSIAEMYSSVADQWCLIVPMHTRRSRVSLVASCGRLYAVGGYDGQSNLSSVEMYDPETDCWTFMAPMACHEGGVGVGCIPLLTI
# UniProt P17936, sequence (P17936 whole entry, looked up): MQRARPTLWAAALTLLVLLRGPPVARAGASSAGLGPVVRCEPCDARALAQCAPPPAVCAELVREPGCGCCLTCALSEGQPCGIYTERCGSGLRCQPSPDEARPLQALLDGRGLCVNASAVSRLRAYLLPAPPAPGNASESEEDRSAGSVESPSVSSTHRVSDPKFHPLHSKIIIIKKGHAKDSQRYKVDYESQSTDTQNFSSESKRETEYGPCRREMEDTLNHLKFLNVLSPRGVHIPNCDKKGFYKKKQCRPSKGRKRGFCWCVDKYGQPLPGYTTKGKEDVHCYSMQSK
# UniProt Q6UWB1, sequence (Q6UWB1 whole entry, looked up): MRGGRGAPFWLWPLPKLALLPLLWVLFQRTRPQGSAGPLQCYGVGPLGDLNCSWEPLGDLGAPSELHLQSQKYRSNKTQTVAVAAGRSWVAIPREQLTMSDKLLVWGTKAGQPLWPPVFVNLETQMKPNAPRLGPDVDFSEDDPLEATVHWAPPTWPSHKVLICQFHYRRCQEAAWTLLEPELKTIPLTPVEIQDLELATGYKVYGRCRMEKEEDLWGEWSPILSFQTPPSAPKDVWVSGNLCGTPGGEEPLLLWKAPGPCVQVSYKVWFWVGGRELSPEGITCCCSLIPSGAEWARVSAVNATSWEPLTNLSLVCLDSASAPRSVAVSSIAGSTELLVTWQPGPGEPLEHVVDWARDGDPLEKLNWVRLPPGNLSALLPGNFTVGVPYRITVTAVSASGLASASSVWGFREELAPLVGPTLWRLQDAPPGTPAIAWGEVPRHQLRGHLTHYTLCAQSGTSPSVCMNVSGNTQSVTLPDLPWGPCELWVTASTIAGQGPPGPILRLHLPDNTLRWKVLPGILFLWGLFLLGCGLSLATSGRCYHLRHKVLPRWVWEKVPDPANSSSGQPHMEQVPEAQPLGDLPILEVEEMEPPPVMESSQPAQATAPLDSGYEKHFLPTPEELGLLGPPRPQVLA
# UniProt Q96GX5, sequence (Q96GX5 whole entry, looked up): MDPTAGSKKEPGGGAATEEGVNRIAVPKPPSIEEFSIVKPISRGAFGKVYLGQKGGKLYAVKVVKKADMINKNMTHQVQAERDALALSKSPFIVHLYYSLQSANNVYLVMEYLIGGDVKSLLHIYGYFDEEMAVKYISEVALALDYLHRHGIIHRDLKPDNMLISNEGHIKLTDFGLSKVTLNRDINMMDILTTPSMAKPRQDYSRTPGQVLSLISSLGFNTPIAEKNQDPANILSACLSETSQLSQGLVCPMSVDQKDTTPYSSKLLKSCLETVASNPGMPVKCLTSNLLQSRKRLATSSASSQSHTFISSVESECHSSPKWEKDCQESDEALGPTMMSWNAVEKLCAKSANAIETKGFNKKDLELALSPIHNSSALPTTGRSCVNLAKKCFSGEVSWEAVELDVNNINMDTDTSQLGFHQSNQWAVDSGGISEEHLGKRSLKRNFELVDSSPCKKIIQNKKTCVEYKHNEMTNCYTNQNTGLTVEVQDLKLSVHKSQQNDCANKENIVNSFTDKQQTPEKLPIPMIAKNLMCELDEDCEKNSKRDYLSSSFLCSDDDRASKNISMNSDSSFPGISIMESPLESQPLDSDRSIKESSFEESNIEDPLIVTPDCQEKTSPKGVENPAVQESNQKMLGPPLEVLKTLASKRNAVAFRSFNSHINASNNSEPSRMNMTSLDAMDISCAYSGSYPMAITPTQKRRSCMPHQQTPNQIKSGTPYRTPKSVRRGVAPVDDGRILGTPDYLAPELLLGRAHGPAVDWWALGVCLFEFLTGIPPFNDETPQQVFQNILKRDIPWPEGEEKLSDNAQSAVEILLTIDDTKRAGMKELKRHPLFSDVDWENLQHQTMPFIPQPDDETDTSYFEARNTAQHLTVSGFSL
# UniProt P51884, sequence (P51884 whole entry, looked up): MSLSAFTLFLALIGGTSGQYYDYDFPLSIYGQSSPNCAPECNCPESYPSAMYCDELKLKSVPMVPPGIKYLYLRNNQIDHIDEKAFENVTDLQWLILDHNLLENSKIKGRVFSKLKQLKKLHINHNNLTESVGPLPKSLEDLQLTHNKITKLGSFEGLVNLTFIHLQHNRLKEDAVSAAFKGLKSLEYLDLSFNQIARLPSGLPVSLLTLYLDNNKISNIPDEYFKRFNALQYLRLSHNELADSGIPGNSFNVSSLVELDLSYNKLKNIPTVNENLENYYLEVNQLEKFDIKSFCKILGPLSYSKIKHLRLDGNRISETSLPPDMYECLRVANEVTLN
Target,log2 fold change [1],log2 fold change (crizotinib),log2 fold change [2],log2 fold change [3],log2 fold change (duvelisib),log2 fold change (gandotinib),log2 fold change (tozasertib),log2 fold change [4],log2 fold change (doramapimod),log2 fold change [5],log2 fold change (dasatinib),log2 fold change [6],log2 fold change (tipifarnib),log2 fold change (ispinesib),log2 fold change (bafetinib),log2 fold change (nilotinib),log2 fold change [7],log2 fold change [8],log2 fold change [9],log2 fold change (mubritinib)
IGFBP3 isoform 2 (UniProt P17936),-0.097,-0.176,-0.063,-0.149,0.068,-0.545,-0.092,0.027,-0.243,0.043,-0.001,0.106,-0.087,,,,,,,
MED22 (UniProt Q15528),0.013,-0.082,0.027,0.027,0.158,,-0.036,0.049,0.027,,-0.009,0.102,,-0.098,-0.137,0.019,-0.048,-0.011,0.059,-0.043
KLHL18 (UniProt O94889),0.092,,0.078,-0.084,0.049,-0.561 (active),-0.108,0.02,,-0.252,-0.187,0.061,0.044,0.028,0.027,0.005,-0.021,0.025,-0.027,-0.017
IL27RA (UniProt Q6UWB1),-0.031,0.029,0.539 (active),-0.121,0.244,,-0.039,-0.109,0.211,,0.055,-0.039,0.159,0.043,-0.098,0.086,-0.06,-0.006,-0.109,0.005
ITM2B (UniProt Q9Y287),0.065,-0.193,-0.032,0.038,-0.15,,0.033,-0.032,0.043,,0.006,0.035,0.006,0.131,-0.112,0.006,-0.062,0.033,-0.04,0.059
INTS5 (UniProt Q6P9B9),0.029,-0.013,0.058,,0.047,,0.076,0.008,0.006,,-0.11,,-0.145,0.025,-0.035,0.146,-0.08,0.167,-0.003,0.23
MED7 (UniProt O43513),-0.03,0.11,-0.031,-0.081,-0.046,,0.004,0.049,-0.199,,-0.063,-0.05,0.271,0.017,0.191,-0.029,-0.041,0.094,0.069,
MASTL (UniProt Q96GX5),-0.058,0.092,0.179,0.046,-0.199,,,-0.12,-0.075,,-0.105,-0.052,,0.099,0.143,0.014,0.002,0.021,0.276,-0.093
MAN2B2 (UniProt Q9Y2E5),0.051,-0.014,0.055,,0.094,,-0.044,0.004,0.017,,0.013,,0.093,-0.147,-0.302,-0.171,0.057,-0.023,-0.088,0.147
MED12 isoform 2 (UniProt Q93074),-0.088,-0.088,0.207,,0.068,-0.009,0.012,0.048,0.095,0.044,-0.24,,-0.071,-0.117,-0.112,-0.038,0.068,-0.058,0.003,-0.103
ITM2C (UniProt Q9NQX7),0.117,,0.239,0.137,-0.034,0.083,,0.011,,-0.127,0.024,0.09,0.039,0.051,-0.064,0.099,-0.018,0.127,0.038,
LGALS8 isoform 2 (UniProt O00214),-0.002,-0.023,-0.255,0.323,-0.223,-0.144,0.016,0.204,0.146,0.079,0.013,-0.253,,,0.107,,,,,-0.186
LUM (UniProt P51884),-0.011,0.352,-0.146,0.217,0.021,,-0.182,-0.135,0.168,,0.002,0.177,0.055,-0.007,,0.449,0.036,0.257,-0.075,
LPIN3 isoform 2 (UniProt Q9BQK8),0.016,,0.125,0.011,0.002,-0.059,-0.065,0.015,,0.024,-0.128,0.06,0.008,-0.037,0.006,-0.005,-0.051,0.038,0.002,0.089
ILF3 (UniProt Q12906),-0.152,-0.201,-0.284,,,,,,0.026,,,,,,0.084,-0.065,0.167,0.364,,-0.074
MAP4K4 isoform 3 (UniProt O95819),-0.058,,0.002,-0.055,0.091,0.311,-0.169,0.017,-0.156,0.029,-0.162,-0.024,-0.027,-0.05,-0.068,-0.038,-0.094,-0.09,0.038,0.021
MFSD11 (UniProt O43934),-0.098,-0.683 (active),-0.223,0.074,0.03,0.036,-0.109,-0.063,0.008,-0.032,-0.004,0.17,-0.047,,-0.047,-0.038,0.046,-0.119,,0.063
IP6K1 (UniProt Q92551),0.129,,-0.072,0.295,0.065,-0.145,-0.027,0.23,,0.033,-0.361,0.024,-0.038,-0.437,0.02,,,,0.116,0.137
LMBRD1 (UniProt Q9NUN5),-0.003,,0.111,-0.14,-0.037,-0.137,-0.083,-0.031,,0.01,0.064,-0.139,-0.156,-0.61 (active),-0.065,-0.006,-0.062,0.026,0.014,0.08
